HEK cytotox – HEK 293 cell cytotoxicity; HEK 293 viability, ATP luminescence (CellTiter-Glo), 48-72 h; Potency, µM (titrated, usually from 115 µM), for inactives: top-dose activity change, negative = cytotoxicity, most hits filed as inhibitors; actives 6.6% (n = 94,000); AID 1345083; also: % is scaled to controls: 0 for no effect and ±100 for the full control effect; nearly all actives have a fitted effect of over 60% in size
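HEK 293 cells seeded at 250 cells/well were exposed to compound for 48 or 72 hr at 37 degree Celsius. Viability taken as ATP content by CellTiter-Glo luminescence.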
3T3 cytotox – cytotoxic compounds in NIH 3T3 cells. NIH 3T3 viability, CellTiter-Glo ATP luminescence, 48-72 h. actives 4.3% (n = 94,000). AID 1345082. Potency, µM (titrated, usually from 96.7 µM), for inactives: at the highest dose activity change, negative = cytotoxicity, usual class: inhibitors; also: % is scaled to controls: 0 for no effect and ±100 for the full control effect; nearly all actives have a fitted effect of over 55% in size
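Cells were seeded at 400 per well, treated with pin-transferred compound, and kept 48 or 72 hr at 37 °C before CellTiter-Glo addition and luminescence imaging of cellular ATP.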
GPT2 inh – inhibitors of human GPT2 alanine aminotransferase | Q8TD30 | Recombinant GPT2, coupled pyruvate oxidase/HRP Amplex Red fluorescence | Potency, µM (doses to about 57.7 µM), inactives show at the highest dose activity change, negative = inhibition, most hits filed as inhibitors | actives 0.25% (n = 100,000) | AID 1671188; also: % is scaled to controls: 0 for no effect and ±100 for the full control effect; nearly all actives have a fitted effect of over 60% in size
Target sequence (Q8TD30 whole entry, looked up): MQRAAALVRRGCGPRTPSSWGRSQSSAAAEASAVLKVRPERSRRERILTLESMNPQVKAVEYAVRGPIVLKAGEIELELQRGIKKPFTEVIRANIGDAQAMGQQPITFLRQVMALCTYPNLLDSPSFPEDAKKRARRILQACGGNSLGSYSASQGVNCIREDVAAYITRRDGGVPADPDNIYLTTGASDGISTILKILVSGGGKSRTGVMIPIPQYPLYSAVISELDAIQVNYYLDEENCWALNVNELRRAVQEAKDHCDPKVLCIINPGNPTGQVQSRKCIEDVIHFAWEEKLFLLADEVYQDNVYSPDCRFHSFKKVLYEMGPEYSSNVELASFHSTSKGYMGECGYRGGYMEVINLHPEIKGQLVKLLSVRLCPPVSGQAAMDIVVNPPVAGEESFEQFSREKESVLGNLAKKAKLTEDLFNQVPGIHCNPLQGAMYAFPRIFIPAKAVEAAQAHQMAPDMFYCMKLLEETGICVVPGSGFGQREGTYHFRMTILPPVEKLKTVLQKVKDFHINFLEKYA
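Inhibition is scored from Amplex Red fluorescence generated when pyruvate oxidase and HRP act on pyruvate released by GPT2. Reactions contain 10ng/uL enzyme, 250uM a-KG and 2mM L-alanine and run 30 min at room temperature.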
NPR1 antag – antagonists of human natriuretic peptide receptor Npr1; Potency, µM (doses to about 46.3 µM), inactives show at the highest dose activity change, negative = inhibition, hits mostly inhibitors; AID 1347048; P16066; actives 1.6% (n = 76,000); HEK293 hNpr1 GloSensor cGMP, ANP-stimulated luminescence; calls by dose curve; also: % is scaled to controls: 0 for no effect and ±100 for the full control effect; nearly all actives have a fitted effect of over 60% in size
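HEK293 cells stably expressing human Npr1 and cGMP GloSensor pGS-40F, loaded 2 h with 2% GloSensor reagent, given compound 30 min at room temperature. Luminescence read before and 20 min after 0.1 nM hNppA.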
FLuc inh-1 – blocks purified firefly luciferase enzyme activity; Potency, µM (highest dose often 115 µM), hits mostly inhibitors; purified P. pyralis luciferase, luminescence, biochemical; actives 2.5% (n = 76,000); P08659; AID 1347043; also: % is scaled to controls: 0 for no effect and ±100 for the full control effect; nearly all actives have a fitted effect of over 65% in size
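Purified P. pyralis luciferase (10nM final) in 50mM Tris acetate pH 7.5, 10mM Mg acetate, 0.01% Tween-20, 0.05% BSA with 10uM D-luciferin and 10uM ATP. Compounds titrated qHTS. Luminescence imaged on CCD.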
FLuc SDR -ATP – stabilizes firefly luciferase without ATP | actives 7.8% (n = 1,300) | Potency, µM (doses to about 32.7 µM), inactives show at the top dose activation (signal gain), actives largely listed as activators | shares compounds with FLuc inh-1 | Purified FLuc-C-HiBiT, Nano-Glo HiBiT luminescence, no ATP; also: nearly all actives have a fitted effect of over 55% in size
FLuc SDR ATP – firefly luciferase binding stabilization, ATP added | shares compounds with FLuc inh-1 | purified FLuc-C-HiBiT + ATP, HiBiT complementation luminescence | Potency, µM (doses to about 32.7 µM), for the others: at the highest dose activation (gain of signal), most hits filed as activators | actives 8.7% (n = 1,300);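 also: signal reports ligand binding via conformational change of the enzyme rather than luciferase catalysis; % of control where 0% means no effect; nearly all actives have a fitted effect of over 55% in size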
FLuc inh-2 – firefly luciferase enzyme inhibition. shares compounds with FLuc inh-1. purified FLuc-C-HiBiT enzyme, luciferin luminescence. Potency, µM (doses to about 32.7 µM), inactives show at the top dose activity change, negative = inhibition, actives largely listed as inhibitors. actives 42% (n = 1,300); also: % is scaled to controls: 0 for no effect and ±100 for the full control effect; nearly all actives have a fitted effect of over 70% in size
Numbers without * were called inactive; [ ] = remark or other dose. Only some compounds are listed: those with a hit (about 10% of all), similar ones and a draw of the others. Unless noted, calls follow the shape of the dose curve; as a rule, active = well fitted curve in the direction sought with a large enough effect; inconclusive = small, poorly fitted or top-dose-only effect, or another doubt; inactive = no such curve, though single readings can be large; an effect the other way counts as inactive or inconclusive. Potency is read from the fitted curve at half-maximal effect.

COc1ccc(-c2cc(C(=O)NC3CC3)c3c(C4CCNC4)nn(C)c3n2)cc1 (stereo not given) was read as HEK cytotox inconclusive, 3T3 cytotox inconclusive and GPT2 inh 4%.
`O=C1N(C2CCNCC2)C(c2ccncc2)C12CCCCC2` (stereo not given) gave HEK cytotox -6%, 3T3 cytotox inactive, GPT2 inh 4%, NPR1 antag 8% and FLuc inh-1 inactive.
COc1ccc(CCNC(=O)C2CCCN(c3nc4c(C)cc(C)cc4s3)C2)cc1OC (stereo not given) was read as FLuc SDR -ATP 17%, FLuc SDR ATP 20% and FLuc inh-2 inconclusive.
`COc1ccc(-c2noc([C@@H]3C[C@H](NCc4ccccn4)CN3C)n2)cc1` gave HEK cytotox 100µM*, 3T3 cytotox inconclusive, GPT2 inh -20%[88.5 µM], NPR1 antag inconclusive, FLuc inh-1 13µM*, FLuc SDR -ATP 18%[49.3 µM], FLuc SDR ATP 15%[49.3 µM] and FLuc inh-2 inconclusive.
Screening COC(=O)N1CCN(c2nccc(Nc3ccc(OC)cc3)n2)CC1 returned HEK cytotox inconclusive, 3T3 cytotox inconclusive and GPT2 inh inactive.
`O=C(NCC1CCCCC1)c1ccc2oc(-c3ccccn3)nc2c1` gave HEK cytotox -3%, 3T3 cytotox 1% and GPT2 inh inactive.
For COc1ccc(NC(=O)Nc2nnc(C)s2)cc1 the results were FLuc SDR -ATP 24%, FLuc SDR ATP 13% and FLuc inh-2 inconclusive.
For CC1=C[C@@H](CNC(=O)CC(C)(C)CC(=O)O)[C@H](C(C)C)C[C@H]1Cc1nc2c(C)cccc2[nH]1 the results were HEK cytotox -10%, 3T3 cytotox -18%, GPT2 inh inconclusive, NPR1 antag 2% and FLuc inh-1 inactive.
For CCOC(=O)CC(=O)N1CCC(=O)N(CC(=O)OCC)c2ccccc2C(OC)C1 (stereo not given) the results were HEK cytotox inconclusive, 3T3 cytotox -22%[46.1 µM] and GPT2 inh 4%[27.3 µM].
For COc1cccc(-c2nc(-c3cccc(C(=O)O)c3)no2)c1 the results were FLuc SDR -ATP 12µM*, FLuc SDR ATP 0.007µM* and FLuc inh-2 0.0039µM*.
For CC(=O)N[C@H]1C[C@@H](c2nc(-c3ccc4c(c3)OCO4)no2)N(C)C1 the results were HEK cytotox -14%[172 µM], 3T3 cytotox -23%[174 µM], GPT2 inh -7%[88.5 µM], NPR1 antag 1%[70.6 µM] and FLuc inh-1 inactive.
Screening COc1ccc(CCC(=O)Nc2cccc(-c3nnc4n3CCCC4)c2)cc1 returned HEK cytotox -11%, 3T3 cytotox -7%, GPT2 inh inactive, NPR1 antag 6% and FLuc inh-1 inactive.
CC1(CCCCN2CCOCC2)COc2ccc(C(=O)Nc3cccc(Cl)c3)cc2N1 (stereo not given) was read as HEK cytotox inconclusive, 3T3 cytotox inconclusive, GPT2 inh -11%, NPR1 antag -1% and FLuc inh-1 inconclusive.
Screening CC(C)CC(=O)NC[C@@H]1C[C@H](F)CN1C(=O)c1cn(CCN)nn1 returned HEK cytotox 0%, 3T3 cytotox 3%, GPT2 inh inactive, NPR1 antag 4% and FLuc inh-1 inactive.
For Cc1ccc([S+](=O)([O-])N2CCCN(CCn3nc4n(c3=O)CCCC4)CC2)cc1 the results were HEK cytotox -17% and 3T3 cytotox -24%.
For Cc1ccc(NC(=O)N2CCc3c(C(=O)NCc4ccco4)cccc32)cc1 the results were HEK cytotox inconclusive, 3T3 cytotox inconclusive, GPT2 inh inactive, NPR1 antag 1.1µM*, FLuc inh-1 0.089µM*, FLuc SDR -ATP 9.9µM*, FLuc SDR ATP 0.078µM* and FLuc inh-2 0.05µM*.
Cc1ccc2nc(-c3ccc(NC(=O)C(F)(F)F)cc3)sc2c1 was read as FLuc SDR -ATP 28%, FLuc SDR ATP inconclusive and FLuc inh-2 0.79µM*.
`COc1ccccc1-c1cc2c(ccn2C)c(C(=O)NCc2cnccn2)n1` gave HEK cytotox inconclusive, 3T3 cytotox inconclusive, GPT2 inh 2%[88.5 µM], NPR1 antag -2%[70.6 µM] and FLuc inh-1 inactive.
For CCn1cc(-c2ccc(OC)cc2)cc1C(=O)O the results were HEK cytotox inconclusive, 3T3 cytotox -23%, GPT2 inh -6%, NPR1 antag -3%, FLuc inh-1 25µM*, FLuc SDR -ATP 16%, FLuc SDR ATP 14% and FLuc inh-2 inconclusive.
COc1ccc(-c2nc3ccccc3s2)cc1NC(=O)c1cc2ccccc2o1 was read as FLuc SDR -ATP 7%, FLuc SDR ATP 7% and FLuc inh-2 -4%.
c1ccc(-c2csc(CCNc3nccc(-c4ccccn4)n3)n2)cc1 was read as HEK cytotox inconclusive, 3T3 cytotox inconclusive, GPT2 inh inactive, NPR1 antag inconclusive and FLuc inh-1 inconclusive.
For COc1ccc(CN2C(=O)[C@@H]3C[C@@H](CN3C(=O)c3cnccn3)Oc3ccccc32)cc1 the results were HEK cytotox 3%[172 µM], 3T3 cytotox inconclusive, GPT2 inh -3%[88.5 µM], NPR1 antag 0%[70.6 µM] and FLuc inh-1 inactive.
CC(C)(Oc1nn(CC2CC2)c2ccc(CN3CCCC3)cc12)C(=O)NC1CCOCC1 was read as FLuc SDR -ATP 12%[49.3 µM], FLuc SDR ATP 10%[49.3 µM] and FLuc inh-2 -3%[49.3 µM].
For COc1ccccc1CN1CC(O)CN(C(=O)c2ccc(SC)cc2)CC1=O (stereo not given) the results were HEK cytotox inconclusive and 3T3 cytotox -31%.
Cc1ccc(CSc2nc3cccnc3n2Cc2ccc(C(=O)NCc3ccco3)cc2)cc1 was read as FLuc SDR -ATP 3.9µM*, FLuc SDR ATP inconclusive and FLuc inh-2 0.62µM*.
`O=C(NCc1ccc2c(c1)OCO2)c1cnc2c(c1)N(C(=O)CCc1ccccc1)CCC2` gave HEK cytotox inconclusive, 3T3 cytotox inconclusive, GPT2 inh inactive, NPR1 antag 4% and FLuc inh-1 inactive.
For COc1ccccc1NC(=O)Cn1c(=O)n(-c2ccccc2)c(=O)c2c1cc(C)n2C the results were HEK cytotox -9%, 3T3 cytotox inactive, GPT2 inh inactive, NPR1 antag 0% and FLuc inh-1 inactive.

Screening results: PubChem BioAssay, National Center for Advancing Translational Sciences (NCATS)
